System: RIVA
Test: growth inhibition by drug plus 177Lu-lilotomab satetraxetan (1 - RLU/untreated control) (fraction); higher = stronger inhibition
Conditions: 177Lu-lilotomab satetraxetan 0.5 ug/ml
Method: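 RIVA (RI-1) ABC-DLBCL cells were pretreated or not for 18 h with 0.5 ug/ml 177Lu-lilotomab satetraxetan (600 MBq/mg), washed and seeded (3000 cells/well) on 384-well plates pre-printed with the Selleck Cambridge Cancer Compound library. Viability was read by RealTime-Glo luminescence on days 3-6 after seeding. Effect = 1 - RLU/mean RLU of the 48 untreated no-drug control wells per plate; Bliss score = (M-E)/(1-Fa).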

SMILES	growth inhibition by drug plus 177Lu-lilotomab satetraxetan (10 nM, time (day): 3)	growth inhibition by drug plus 177Lu-lilotomab satetraxetan (10 nM, time (day): 4)	growth inhibition by drug plus 177Lu-lilotomab satetraxetan (10 nM, time (day): 5)	growth inhibition by drug plus 177Lu-lilotomab satetraxetan (10 nM, time (day): 6)	growth inhibition by drug plus 177Lu-lilotomab satetraxetan (100 nM, time (day): 3)	growth inhibition by drug plus 177Lu-lilotomab satetraxetan (100 nM, time (day): 4)	growth inhibition by drug plus 177Lu-lilotomab satetraxetan (100 nM, time (day): 5)	growth inhibition by drug plus 177Lu-lilotomab satetraxetan (100 nM, time (day): 6)
C=C1C[C@@H]2[C@H](CC[C@]3(C)C(=O)CC[C@@H]23)[C@@]2(C)C=CC(=O)C=C12 [Exemestane]	0.609	0.639	0.647	0.653	0.483	0.528	0.533	0.543
CC1=C2C[C@H]3[C@@H](CC=C4C[C@@H](O)CC[C@@]43C)[C@@H]2CC[C@]12O[C@@H]1C[C@H](C)CN[C@H]1[C@H]2C [Cyclopamine]	0.301	0.397	0.41	0.418	0.454	0.57	0.559	0.53
N.N.[Cl][Pt][Cl] [Cisplatin]	0.539	0.565	0.592	0.599	0.463	0.526	0.544	0.57
CC(O)(CS(=O)(=O)c1ccc(F)cc1)C(=O)Nc1ccc(C#N)c(C(F)(F)F)c1 (stereo not given) [Bicalutamide (Casodex)]	0.401	0.506	0.542	0.556	0.351	0.443	0.458	0.432
CC(C)[C@]12O[C@H]1[C@@H]1O[C@]13[C@]1(O[C@H]1C[C@H]1C4=C(CC[C@@]13C)C(=O)OC4)[C@@H]2O [Triptolide]	0.648	0.885	0.928	0.948	0.941	0.967	0.979	0.984
